Test results as given in PubChem BioAssay (NCATS).
Records with an inconclusive call do not appear. Calls of active or inactive are those of the source. Calls follow the shape of the dose curve; as a rule, active = well fitted curve in the direction sought with a large enough effect; inconclusive = small, poorly fitted or top-dose-only effect, or another doubt; inactive = no such curve, though single readings can be large; an effect the other way counts as inactive or inconclusive.

Columns and labels:
UISO = assay: qHTS assay to identify novel small-molecules to repurpose for Merkel cell carcinoma treatment (AID 1296009); conditions: MCC and control cell lines, CellTiter-Glo viability, 72 h; series mostly up to 46 µM; also: nearly all actives have a fitted effect of over 60% in size
Procedure, shortened: (§1)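 Cell viability measured by CellTiter-Glo following 72 hr compound treatment at 37 degree celsius, with NPC and MIPE libraries tested in 8- and 11-point concentration series.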

WaGa = assay: as above; conditions: MCC and control cell lines, CellTiter-Glo viability, 72 h; series mostly up to 46 µM
Procedure, shortened: as §1

C33A = assay: Primary qHTS to identify gynecologic anti-cancer compounds using libraries of approved drugs and bioactive compounds (AID 1345084); conditions: Gynecologic cancer cell panel viability, ATPlite luminescence, 48 h; series mostly up to 57.5 µM; also: nearly all actives have a fitted effect of over 55% in size
Procedure, shortened: (§2)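 ATP-based viability (ATPlite), 1,000 cells/well, 16 h pre-incubation, 48 h compound at 37 C, 5% CO2, 15 min RT before read.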

CAOV3 = assay: as above; conditions: Gynecologic cancer cell panel viability, ATPlite luminescence, 48 h; series mostly up to 57.5 µM
Procedure, shortened: as §2

CASKI = assay: as above; conditions: Gynecologic cancer cell panel viability, ATPlite luminescence, 48 h; series mostly up to 57.5 µM
Procedure, shortened: as §2

Es-2 = assay: as above; conditions: Gynecologic cancer cell panel viability, ATPlite luminescence, 48 h; series mostly up to 57.5 µM
Procedure, shortened: as §2

HeLa = assay: as above; conditions: Gynecologic cancer cell panel viability, ATPlite luminescence, 48 h; series mostly up to 57.5 µM
Procedure, shortened: as §2

Hek293T = assay: as above; conditions: Gynecologic cancer cell panel viability, ATPlite luminescence, 48 h, control line for the selectivity index; series mostly up to 57.5 µM
Procedure, shortened: as §2

JEG-3 = assay: as above; conditions: Gynecologic cancer cell panel viability, ATPlite luminescence, 48 h; series mostly up to 57.5 µM
Procedure, shortened: as §2

OV90 = assay: as above; conditions: Gynecologic cancer cell panel viability, ATPlite luminescence, 48 h; series mostly up to 57.5 µM
Procedure, shortened: as §2
% is scaled to controls: 0 for no effect and ±100 for the full control effect.

COc1ccc(CCN(C)CCCC(C#N)(c2cc(OC)c(OC)c(OC)c2)C(C)C)cc1OC (stereo not given)
inactive: Potency (UISO) | Potency (WaGa) | Potency (C33A) | Potency (CAOV3) | Potency (CASKI) | Potency (Es-2) | Potency (HeLa) | Potency (Hek293T) | Potency (JEG-3) | Potency (OV90)

NC/C=C/C(=O)O
inactive: Potency (UISO) | Potency (WaGa) | Potency (C33A) | Potency (CAOV3) | Potency (CASKI) | Potency (Es-2) | Potency (HeLa) | Potency (Hek293T) | Potency (JEG-3) | Potency (OV90)

CCN1CCC[C@H]1CNC(=O)c1c(O)c(Cl)cc(Cl)c1OC
inactive: Potency (UISO) | Potency (WaGa) | Potency (C33A) | Potency (CAOV3) | Potency (CASKI) | Potency (Es-2) | Potency (HeLa) | Potency (Hek293T) | Potency (JEG-3) | Potency (OV90)

CCn1cc(C(=O)O)c(=O)c2cc3c(cc21)OCO3
inactive: Potency (UISO) | Potency (WaGa) | Potency (C33A) | Potency (CAOV3) | Potency (CASKI) | Potency (Es-2) | Potency (HeLa) | Potency (Hek293T) | Potency (JEG-3) | Potency (OV90)

CC(C)(C)NCC(O)c1cc(O)cc(O)c1 (stereo not given)
inactive: Potency (UISO) | Potency (WaGa) | Potency (C33A) | Potency (CAOV3) | Potency (CASKI) | Potency (Es-2) | Potency (HeLa) | Potency (Hek293T) | Potency (JEG-3)

O=C(O)CN(CCOCCOCCN(CC(=O)O)CC(=O)O)CC(=O)O
inactive: activity change, negative = cytotoxicity (UISO) 21.4% [at 0.597 µM] | activity change, negative = cytotoxicity (WaGa) 12.3% [at 0.597 µM] | activity change, negative = cytotoxicity (C33A) 11.2% [at 0.462 µM] | activity change, negative = cytotoxicity (CAOV3) 7.4% [at 0.462 µM] | activity change, negative = cytotoxicity (CASKI) 2.67% [at 0.462 µM] | activity change, negative = cytotoxicity (Es-2) -1.06% [at 0.462 µM] | activity change, negative = cytotoxicity (HeLa) 11.5% [at 0.462 µM] | activity change, negative = cytotoxicity (Hek293T) -0.823% [at 0.462 µM] | activity change, negative = cytotoxicity (JEG-3) -5.11% [at 0.462 µM] | activity change, negative = cytotoxicity (OV90) 2.64% [at 0.462 µM]

CN1CCN(CC(=O)N2c3ccccc3C(=O)Nc3cccnc32)CC1
inactive: activity change, negative = cytotoxicity (UISO) 0.833% [at 4.84 µM] | activity change, negative = cytotoxicity (WaGa) 4.82% [at 4.84 µM] | activity change, negative = cytotoxicity (C33A) -17.4% [at 6.55 µM] | activity change, negative = cytotoxicity (CAOV3) 6.09% [at 6.55 µM] | activity change, negative = cytotoxicity (CASKI) 7.9% [at 6.55 µM] | activity change, negative = cytotoxicity (Es-2) 2.19% [at 6.55 µM] | activity change, negative = cytotoxicity (HeLa) 1.94% [at 6.55 µM] | activity change, negative = cytotoxicity (Hek293T) 3.74% [at 6.55 µM] | activity change, negative = cytotoxicity (JEG-3) -2.67% [at 6.55 µM] | activity change, negative = cytotoxicity (OV90) 8.92% [at 6.55 µM]

NC(=O)N1c2ccccc2C=Cc2ccccc21
inactive: Potency (UISO) | Potency (WaGa) | Potency (C33A) | Potency (CAOV3) | Potency (CASKI) | Potency (Es-2) | Potency (HeLa) | Potency (Hek293T) | Potency (JEG-3) | Potency (OV90)

NC(N)=NC(=O)Cc1c(Cl)cccc1Cl
inactive: Potency (UISO) | Potency (WaGa) | Potency (C33A) | Potency (CAOV3) | Potency (CASKI) | Potency (Es-2) | Potency (HeLa) | Potency (Hek293T) | Potency (JEG-3)

CC1=NS(=O)(=O)c2cc(Cl)ccc2N1
inactive: Potency (UISO) | Potency (WaGa) | Potency (C33A) | Potency (CAOV3) | Potency (CASKI) | Potency (Es-2) | Potency (HeLa) | Potency (Hek293T) | Potency (JEG-3)

CN(C(=O)CCCOc1ccc2[nH]c(=O)ccc2c1)C1CCCCC1
inactive: Potency (UISO) | Potency (WaGa) | Potency (C33A) | Potency (CAOV3) | Potency (CASKI) | Potency (Es-2) | Potency (HeLa) | Potency (Hek293T) | Potency (JEG-3) | Potency (OV90)

O=C(O)CCCCCCCC(=O)O
inactive: Potency (UISO) | Potency (WaGa) | Potency (C33A) | Potency (CAOV3) | Potency (CASKI) | Potency (Es-2) | Potency (HeLa) | Potency (Hek293T) | Potency (JEG-3) | Potency (OV90)

NC(=O)c1ncn([C@@H]2O[C@H](CO)[C@@H](O)[C@H]2O)c1O
inactive: Potency (UISO) | Potency (WaGa) | Potency (C33A) | Potency (CAOV3) | Potency (CASKI) | Potency (Es-2) | Potency (HeLa) | Potency (Hek293T) | Potency (JEG-3) | Potency (OV90)

CC(C(=O)O)c1ccc(CC2CCCC2=O)cc1 (stereo not given)
inactive: Potency (UISO) | Potency (WaGa) | Potency (C33A) | Potency (CAOV3) | Potency (CASKI) | Potency (Es-2) | Potency (HeLa) | Potency (Hek293T) | Potency (JEG-3) | Potency (OV90)

CN=C(NC#N)NCCSCc1nc[nH]c1C
inactive: Potency (UISO) | Potency (WaGa) | Potency (C33A) | Potency (CAOV3) | Potency (CASKI) | Potency (Es-2) | Potency (HeLa) | Potency (Hek293T) | Potency (JEG-3) | Potency (OV90)

CN1CCN(C2=Nc3ccccc3Oc3ccc(Cl)cc32)CC1
inactive: Potency (UISO) | Potency (WaGa) | Potency (C33A) | Potency (CAOV3) | Potency (CASKI) | Potency (Es-2) | Potency (HeLa) | Potency (Hek293T) | Potency (JEG-3)

COc1ccc(CN(CCN(C)C)c2ccccn2)cc1
inactive: Potency (UISO) | Potency (WaGa) | Potency (C33A) | Potency (CAOV3) | Potency (CASKI) | Potency (Es-2) | Potency (HeLa) | Potency (Hek293T) | Potency (JEG-3) | Potency (OV90)

c1ccc2c(c1)CCCC2C1=NCCN1 (stereo not given)
inactive: Potency (UISO) | Potency (WaGa) | Potency (C33A) | Potency (CAOV3) | Potency (CASKI) | Potency (Es-2) | Potency (HeLa) | Potency (Hek293T) | Potency (JEG-3) | Potency (OV90)

NCCCNCCSP(=O)(O)O
inactive: activity change, negative = cytotoxicity (UISO) -0.378% [at 9.22 µM] | activity change, negative = cytotoxicity (WaGa) 14.2% [at 9.22 µM] | activity change, negative = cytotoxicity (C33A) 4.43% [at 11.6 µM] | activity change, negative = cytotoxicity (CAOV3) 4.48% [at 11.6 µM] | activity change, negative = cytotoxicity (CASKI) 0.847% [at 11.6 µM] | activity change, negative = cytotoxicity (Es-2) 6.18% [at 11.6 µM] | activity change, negative = cytotoxicity (HeLa) 7.86% [at 11.6 µM] | activity change, negative = cytotoxicity (Hek293T) -0.973% [at 11.6 µM] | activity change, negative = cytotoxicity (JEG-3) -0.217% [at 11.6 µM] | activity change, negative = cytotoxicity (OV90) -0.281% [at 11.6 µM]

CC(=O)[C@@]1(O)CC[C@H]2[C@@H]3CCC4=CC(=O)CC[C@]4(C)[C@H]3CC[C@@]21C
inactive: Potency (UISO) | Potency (WaGa) | Potency (C33A) | Potency (CAOV3) | Potency (CASKI) | Potency (Es-2) | Potency (HeLa) | Potency (Hek293T) | Potency (JEG-3) | Potency (OV90)

COc1cc(Cc2cnc(N)nc2N)cc(OC)c1OC
inactive: Potency (UISO) | Potency (WaGa) | Potency (C33A) | Potency (CAOV3) | Potency (CASKI) | Potency (Es-2) | Potency (HeLa) | Potency (Hek293T) | Potency (JEG-3) | Potency (OV90)

C[C@H](CS)C(=O)N1CCC[C@H]1C(=O)O
inactive: Potency (UISO) | Potency (WaGa) | Potency (C33A) | Potency (CAOV3) | Potency (CASKI) | Potency (Es-2) | Potency (HeLa) | Potency (Hek293T) | Potency (JEG-3)
